Bioassay records (PubChem BioAssay)
Shown are actives, neighbours in structure and some others; about 7.6% of the full set was active somewhere.
KB-3-1 tox = KB-3-1 parental cell cytotoxicity; AID 1347075; Potency, µM (doses to about 46.1 µM), hits mostly cytotoxic; KB-3-1 viability, CellTiter-Glo ATP luminescence, 72 h; 1.4% of 400,000 active; also: potency is read from the fitted curve at half-maximal effect; % is scaled to controls: 0 for no effect and ±100 for the full control effect; nearly all actives have a fitted effect of over 60% in size
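KB-3-1 cells, DMEM (no phenol red) + 10% FBS; compound by pin transfer, 72 h, 37 °C. Readout: CellTiter-Glo luminescence after 10 min. Data normalized, curve-fitted.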
KB-V1 cytotox = KB-V1 MDR subline cytotoxicity. Potency, µM (top dose mostly 46.1 µM), actives largely listed as cytotoxic. 3.4% of 400,000 active. AID 1347076. KB-V1 MDR cells viability, CellTiter-Glo, 72 h; also: potency is read from the fitted curve at half-maximal effect; % is scaled to controls: 0 for no effect and ±100 for the full control effect; nearly all actives have a fitted effect of over 60% in size
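KB-V1 cells (P-gp-expressing MDR subline of KB-3-1) in phenol-red-free DMEM with 10% FBS were exposed to library compounds over a concentration series for 72 h at 37 degrees C. Viability read by CellTiter-Glo luminescence; concentration-effect curves fitted after normalization.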
MCF10A rerep = inducers of DNA re-replication in MCF 10A breast cells. MCF 10A DNA re-replication, Hoechst nuclear intensity, 48 h. 2.9% of 350,000 active. AID 624296. Potency, µM (highest dose often 46.1 µM), for inactives: at the top dose activity, positive = re-replication, usual class: activators; also: potency is read from the fitted curve at half-maximal effect; % of control where 0% means no effect; nearly all actives have a fitted effect of over 50% in size
hERG WT inh = blocks the wildtype human KCNH2 potassium channel; Q12809; U2OS, BacMam KCNH2, thallium flux FluxOr; active compounds read low; activity change, % at 1.84 µM; 0.37% of 340,000 active;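 active = maximum activity change below -70%; inconclusive = maximum activity change between -70% and -50%; inactive = maximum activity change above -50%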; also: % is scaled to controls: 0 for no effect and ±100 for the full control effect
Target sequence (Q12809 whole entry, looked up): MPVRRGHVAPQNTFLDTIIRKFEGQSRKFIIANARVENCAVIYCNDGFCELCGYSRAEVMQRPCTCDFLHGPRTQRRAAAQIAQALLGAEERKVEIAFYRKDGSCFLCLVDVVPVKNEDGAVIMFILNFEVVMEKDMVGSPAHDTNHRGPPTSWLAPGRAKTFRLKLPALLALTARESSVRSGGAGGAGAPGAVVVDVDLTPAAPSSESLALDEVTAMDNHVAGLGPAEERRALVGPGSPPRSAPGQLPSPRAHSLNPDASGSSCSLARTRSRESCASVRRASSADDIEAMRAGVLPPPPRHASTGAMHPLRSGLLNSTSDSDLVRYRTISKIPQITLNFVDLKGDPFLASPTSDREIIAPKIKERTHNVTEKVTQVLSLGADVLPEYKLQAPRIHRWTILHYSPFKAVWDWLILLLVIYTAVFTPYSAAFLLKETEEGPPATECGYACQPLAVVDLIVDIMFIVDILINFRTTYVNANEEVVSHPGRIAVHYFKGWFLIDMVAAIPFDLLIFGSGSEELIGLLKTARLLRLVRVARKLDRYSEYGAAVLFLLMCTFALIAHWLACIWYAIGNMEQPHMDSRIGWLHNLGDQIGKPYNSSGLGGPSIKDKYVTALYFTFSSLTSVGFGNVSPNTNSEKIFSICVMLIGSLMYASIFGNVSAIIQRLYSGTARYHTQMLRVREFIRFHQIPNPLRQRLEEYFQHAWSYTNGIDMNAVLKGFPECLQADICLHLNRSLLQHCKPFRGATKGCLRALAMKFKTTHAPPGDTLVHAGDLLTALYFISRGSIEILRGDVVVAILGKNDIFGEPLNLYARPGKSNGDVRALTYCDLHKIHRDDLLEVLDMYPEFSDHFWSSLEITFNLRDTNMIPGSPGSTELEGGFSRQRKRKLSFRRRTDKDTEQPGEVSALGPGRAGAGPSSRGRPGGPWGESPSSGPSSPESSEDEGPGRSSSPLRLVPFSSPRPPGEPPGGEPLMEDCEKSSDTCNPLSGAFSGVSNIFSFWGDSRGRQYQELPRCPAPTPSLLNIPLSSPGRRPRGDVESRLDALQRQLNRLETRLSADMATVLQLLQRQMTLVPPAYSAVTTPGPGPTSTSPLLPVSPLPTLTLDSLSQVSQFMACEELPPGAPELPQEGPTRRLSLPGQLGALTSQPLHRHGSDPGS
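U2OS cells transduced with wild-type KCNH2 virus are loaded with FluxOr dye for 45 min, and thallium flux is measured in kinetic reads before and after stimulation buffer. Rate constants are normalized to DMSO controls.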
KCNH2 3.1 block = KCNH2 3.1 (human) potassium channel inhibition; U2OS KCNH2 3.1, thallium flux FluxOr; active compounds read low; activity change, % (tested at about 1.8 µM); 0.95% of 340,000 active; AID 720553;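 active = maximum activity change below -70%; inconclusive = maximum activity change from -70% to -50%; inactive = maximum activity change above -50%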;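 also: thallium influx rate constant from kinetic fluorescence after stimulation buffer; % is scaled to controls: 0 for no effect and ±100 for the full control effect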
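FluxOr-based Tl+ influx in U2OS cells transduced with KCNH2 3.1 virus; rate constants normalized to DMSO controls.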
SW480 rerep = induces DNA re-replication in SW480 colon adenocarcinoma cells; SW480 DNA re-replication, Hoechst DNA content imaging, 48 h; 1.8% of 340,000 active; Potency, µM (doses to about 46.1 µM), without a hit: at the top dose re-replication activation, hits mostly activators; also: potency is read from the fitted curve at half-maximal effect; % of control where 0% means no effect; nearly all actives have a fitted effect of over 55% in size
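Quantitative HTS format with DMSO vehicle controls; 48 hr drug incubation at 37 C, then 40 min Hoechst staining and scanning imager measurement at 405 nm excitation.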
* hit, by the source's call; i = inactive; ? = inconclusive; / = no result given. Unless noted, calls follow the shape of the dose curve; as a rule, active = well fitted curve in the direction sought with a large enough effect; inconclusive = small, poorly fitted or top-dose-only effect, or another doubt; inactive = no such curve, though single readings can be large; an effect the other way counts as inactive or inconclusive.

SMILES	KB-3-1 tox	KB-V1 cytotox	MCF10A rerep	hERG WT inh	KCNH2 3.1 block	SW480 rerep
CSc1cccc(-n2cc(-c3ccc4c(c3)OCO4)[nH]c2=O)c1	4.1µM*	7.3µM*	21µM*	-2	-2	21µM*
O=C1C2C3CCC(C3NCc3ccccc3)C2C(=O)N1Cc1ccccc1 (stereo not given)	i	i	12%	6	-10	2%
O=C(c1cc2cc(F)ccc2[nH]1)N(Cc1cccnc1)CC1CCCN(C2CCCCC2)C1 (stereo not given)	i	i	17%	-25	-109*	-9%
Nc1nc(N)nc(-c2cc(F)ccc2O)n1	i	i	?	14	21	?
S=C1NC(c2ccccc2)=NCN1c1ccc(Cl)cc1	i	i	1%	-23	-11	0%
Cc1cc(C#Cc2c(-c3ccccc3)n(C)c3ccccc23)ccc1F	i	i	8.2µM*	-1	-4	-11%
COc1ccc(NC(=O)CSc2n[nH]c(-c3ccccc3)n2)cc1S(N)(=O)=O	i	i	-1%	-3	-11	0%
Cc1cc(C)c(NC(=O)CS(=O)CC(=O)Nc2ccc(-n3cnnn3)c(C)c2)c(C)c1 (stereo not given)	i	i	-2%	2	-6	-21%
Cc1cc(S(=O)(=O)Nc2cccnc2)c(C)s1	i	?	-3%	3	-72*	-1%
CCCS(=O)(=O)NC(=O)C1(C)CCN(C(=O)c2cc(C)on2)C1 (stereo not given)	i	i	/	/	/	/
CCCCCCCCN1C(=O)[C@H](CC(=O)NCc2cccc(C(F)(F)F)c2)C[C@@]2(C(=O)OCC)CCC=C12	i	i	/	/	/	/
COc1ccc2c(=O)c3c(=O)n(CCc4ccccc4)c(C(C)C)nc3oc2c1	i	?	-1%	1	3	-117%
O=C(CN1C(=O)NC2(CCCCC2)C1=O)NNC(=O)C1CC1	i	?	-5%	1	18	?
CCCCCCc1cc2cc(-c3nnc(-c4ccccc4OC)o3)c(=O)oc2cc1O	?	16µM*	6%	-17	-27	1.2µM*
Cc1cc(/C=C2\SC(=S)N(C)C2=O)c(C)n1-c1cccc(O)c1	?	?	13µM*	1	-3	17%
COc1ccc(C(=O)NCCS(=O)(=O)N(C)C2CCCCC2)cc1	i	18µM*	3%	-2	-9	-2%
CCOc1ccc2nc(NC(=O)CSc3nc(SC)ns3)sc2c1	i	23µM*	10%	-1	-7	9%
CC(C)C(NC(=O)c1ccco1)C(=O)OCC(=O)Nc1ccc(C(N)=O)cc1 (stereo not given)	i	i	-4%	8	-5	-6%
Clc1ccc(-c2cn(-c3ccccc3)c3[n+]2CCS3)cc1	13µM*	i	14%	15	3	9%
CC(=O)C12OC1CC1C3CCC4=CC(=O)CCC4(C)C3CCC12C (stereo not given)	i	i	0%	-8	-3	-4%
Nn1c(SCC(=O)Nc2ccc3c(c2)OCO3)nnc1-c1ccccc1	i	?	2%	13	-17	-1%
CC(C)c1ccc(/C=C/C(=O)NC(=S)Nc2ccc(CN3CCOCC3)cc2)cc1	i	?	23µM*	5	-2	23%
Cc1ccc(C(=O)Nc2ccnc(-c3cccnc3)n2)cc1	i	i	21%	-8	-109*	-3%
Cc1cc(C)cc(NC(=O)C2CCC(CNC(=O)[C@@H]3Cc4ccccc4CN3)CC2)c1 (stereo not given in full)	i	i	?	17	-13	18µM*
CC(C)(C)NC(=S)N/N=C\c1ccc(-c2ccc([N+](=O)[O-])cc2)o1	?	i	16µM*	-16	-9	21µM*
SMILES	KB-3-1 tox	KB-V1 cytotox	MCF10A rerep	hERG WT inh	KCNH2 3.1 block	SW480 rerep
Cc1ccc2nc(SCC(=O)Nc3cc(C(F)(F)F)ccc3N3CCOCC3)[nH]c2c1	0.82µM*	?	0.58µM*	-7	-20	5.2µM*
Cc1ccc(C)c(NC(=O)c2ccc3c(c2)CCCN3S(C)(=O)=O)c1	i	i	/	/	/	/
CC(=O)c1cccc(-c2ccnc3c2CC(C(=O)Nc2cccc(OC(F)(F)F)c2)O3)c1 (stereo not given)	i	i	/	/	/	/
COc1ccc(C2CC(c3ccccc3)=NN2C(=O)COC(=O)c2cnc(Cl)c(Cl)c2)cc1 (stereo not given)	i	i	-5%	-2	0	/
CS/C(N)=N/N=C/c1cc(C)ccc1O	i	i	1%	10	66	15µM*
Cc1ccc(CNC(=O)C2CC(c3cccc([N+](=O)[O-])c3)=NO2)cc1 (stereo not given)	i	i	2.1µM*	-7	6	?
Cc1ccccc1C(=O)OCc1cc(=O)n2c(C)csc2n1	i	?	/	/	/	/
CC(C)c1ccc(Nc2nc(Cl)nc(NCc3ccco3)n2)cc1	?	i	23µM*	1	-43	5.8µM*
CC1CCCC(NS(=O)(=O)c2cccc3nsnc23)C1C (stereo not given)	i	i	0%	-3	24	-2%
CCCC(=O)NNc1c2ccccc2nc2ccccc12	i	16µM*	-9%	1	-3	-9%
Cc1ccc(/C=C/C(=O)c2c(C)nc3ccccn23)cc1	18µM*	i	?	21	3	?
CCOc1cc(/C=N/N=C(N)N)ccc1OCc1ccc(Cl)cc1	?	?	18µM*	-19	-31	?
CCc1nc(NCCC(C)C)c(C#N)c2c1CCCC2	i	i	7%	-6	-2	-2%
Cc1cccn2c(=O)nc(SCC(=O)N3CCOCC3)nc12	i	i	-1%	-2	6	-13%
COC(=O)c1ccc2c(=O)n(-c3ccccc3F)c(=S)[nH]c2c1	?	18µM*	5%	-8	7	-2%
Cc1cc(N=Cc2c(O)ccc3ccccc23)no1	i	?	12%	14	-14	-4%
O=C(c1ccco1)N1CCN(c2ncnc3scc(-c4ccc(F)cc4)c23)CC1	i	i	?	-7	-4	4%
N#Cc1cc(Oc2cccc3cccnc23)c(-n2nnc3ccccc32)cc1C#N	?	?	14µM*	-24	-26	?
O=C(CSc1ncnc2nc[nH]c12)N1CCOCC1	i	i	8.2µM*	-11	6	18µM*
O=C(CCCc1ccccc1)N1CCN(c2ccc([N+](=O)[O-])cc2)CC1	i	16µM*	3%	-12	-42	-12%
CCOc1cc(/C=N/NC(=O)c2cccc([N+](=O)[O-])c2)ccc1OS(=O)(=O)c1ccccc1	?	13µM*	19%	-16	-8	15%
CNC(=O)c1ccc2nc(-c3cccc(C)c3)c(-c3cccc(C)c3)nc2c1	i	i	/	/	/	/
Cc1cccc(/N=C/c2c(O)n(Cc3ccc4c(c3)OCO4)c(=O)c3ccccc23)n1	?	i	-1%	-11	5	-7%
